A short description of assay [1]: inhibitors of TNFa-induced NFkB p65 translocation, primary screen, imaging, HUVEC, MLSMR starter and 10KST1 sets (AID 438;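 active = inhibition above 20% together with a positive visual image hit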;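 also: compound added about 3h40 before a 20 min TNFalpha stimulation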;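 as to inhibition: signal is the nuclear over cytoplasmic p65 intensity ratio per well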). The settings on record: HUVEC TNFa-induced p65 nuclear translocation; cell count: measured here: nuclei count (cytotoxicity indicator), at 2.08 µM; inhibition: at 2 µM, stronger effect = higher value, 0% TNFa-plus-vehicle, 100% no-TNFa wells.
Assay [2] in a line: reduction of polyQ htt aggregates in cells – imaging, exon1htt(103Q)mCFP cells, high-content imaging, primary screen (AID 483;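 active = visual image review flags a hit and inhibition of aggregation exceeds 20%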;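 also: compound exposure lasted 3 days before fixation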;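 as to nuclei count: percent of the per-plate median nuclei count of sample wells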). The settings on record: exon1htt(103Q)mCFP cell line, aggregate imaging, at 2 µM; inhibition of aggregation: stronger effect = higher value; nuclei count: measured here: cell count, toxicity.
Assay [3] can be described thus: endothelial E-selectin expression blockers – imaging, HUVEC, immunofluorescence, MLSMR starter and 10KST1 sets, primary screen (AID 487).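 As to inhibition: signal is fraction of cell area covered by stained E-selectin grains.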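 As to nuclei count: 100% = median nuclei count of all wells on the same plate.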 The settings on record: HUVEC TNFalpha-induced E-selectin immunofluorescence imaging, at 2 µM; inhibition: stronger effect = higher value; nuclei count: measured here: cell number, toxicity.
For assay [4], the target named is Voltage-gated potassium channel subunit beta-2 (Rattus norvegicus) (UniProt P62483). The assay is described as follows: inhibitors of rat Kvbeta2 reductase activity – biochemical, NADPH fluorescence, primary screen (AID 622;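 active = fluorescence slope higher than the sample average by over 3 SD, cut at about -0.22 in these data, passing the limit was not always enough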;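 also: slope of raw intensity against log time taken from 70 to 1610 s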). The settings on record: recombinant KvBeta, 4-cyanobenzaldehyde reduction, at 10 µM, stronger effect = higher value.
For assay [5] the target is unchanged. The assay is described as follows: enhancers of rat Kvbeta2 NADPH turnover – biochemical, NADPH fluorescence, primary screen (AID 623;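 active = NADPH fluorescence slope more negative than the mean of all samples by about 3 SD, 99.7% confidence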;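 also: fluorescence intensity change per second fitted from 20 to 320 s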). The settings on record: Recombinant KvBeta, NADPH fluorescence decrease slope, 10 min; at 10 µM; stronger effect = lower value.
Assay [6] concerns the target Alpha-2C adrenergic receptor (Homo sapiens) (UniProt P18825). The assay is described as follows: compounds altering alpha2C-coupled GIRK flux – cell-based, HEK293 alpha2C/GIRK1/2, thallium flux, primary screen (AID 624;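 active = fluorescence slope after compound addition differing from the mean of all screened samples at 99.7% confidence, in either direction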;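 also: slope of fluorescence ratio to pre-addition baseline per second over 15 to 24 s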). The settings on record: thallium flux BTC fluorescence, at 10 µM, actives lie on both sides.
Assay [7] is described as follows: blockers of RIG-like receptor reporter activation – cell-based, Sendai virus stimulus, luciferase, 10K MLSCN set, TLR/RLR signaling modifier project, primary screen (AID 602276;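 active = inhibition at or above 50% at 10 µM; inactive = inhibition below 50%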;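 also: firefly luciferase from ISG56 promoter only with Renilla not read in this screen; 0% = Sendai virus plus DMSO and 100% = medium plus DMSO without virus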). The settings on record: HEK293 RL24 IRF3 luciferase reporter, at 10 µM, stronger effect = higher value. Background: A reporter such as luciferase makes a cellular process visible.
Assay [8] is described as follows: TLR3 IRF3 reporter activation blockers – cell-based, poly I:C stimulus, luciferase, 10K MLSCN set, primary screen (AID 602277;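 active = inhibition of the reporter signal at or above 50%; inactive = inhibition below 50%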). The settings on record: HEK293-TLR3 RL24 IRF3 luciferase reporter, at 10 µM, stronger effect = higher value.

Molecules are shown by their SMILES. Calls of active or inactive are those of the source.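 The calls were made as follows, unless noted: active = visually confirmed hit in the image check and inhibition above 20%; inconclusive = visually confirmed hit but inhibition not above 20%; inactive = no visual hit in the image check.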

Chain of Voltage-gated potassium channel subunit beta-2 (Rattus norvegicus) (P62483 whole entry, looked up): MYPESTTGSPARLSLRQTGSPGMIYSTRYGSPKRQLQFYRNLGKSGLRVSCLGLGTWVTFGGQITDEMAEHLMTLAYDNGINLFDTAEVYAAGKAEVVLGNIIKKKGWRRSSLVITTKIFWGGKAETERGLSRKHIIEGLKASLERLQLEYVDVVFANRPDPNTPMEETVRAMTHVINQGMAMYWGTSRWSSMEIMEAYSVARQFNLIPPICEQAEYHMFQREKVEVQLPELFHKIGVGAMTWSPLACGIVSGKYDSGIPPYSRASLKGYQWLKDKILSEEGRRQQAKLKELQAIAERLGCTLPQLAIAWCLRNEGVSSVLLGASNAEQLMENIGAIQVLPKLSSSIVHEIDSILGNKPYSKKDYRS
Chain of Alpha-2C adrenergic receptor (Homo sapiens) (P18825 whole entry, looked up): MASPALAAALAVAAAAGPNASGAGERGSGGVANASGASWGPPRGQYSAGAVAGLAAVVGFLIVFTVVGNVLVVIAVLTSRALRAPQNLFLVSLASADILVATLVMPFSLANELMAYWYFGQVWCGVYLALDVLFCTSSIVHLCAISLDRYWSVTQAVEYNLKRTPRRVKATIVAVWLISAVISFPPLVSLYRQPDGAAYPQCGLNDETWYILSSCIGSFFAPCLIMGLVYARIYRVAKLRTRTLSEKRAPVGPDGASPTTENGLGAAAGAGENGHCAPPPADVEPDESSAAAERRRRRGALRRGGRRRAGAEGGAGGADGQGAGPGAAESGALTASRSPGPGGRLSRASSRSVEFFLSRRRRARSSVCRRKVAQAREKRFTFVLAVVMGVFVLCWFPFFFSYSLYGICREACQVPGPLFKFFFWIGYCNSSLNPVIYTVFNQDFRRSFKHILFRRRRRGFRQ

For `COc1cc(OC)c2c(c1)OC(c1ccc(OC)c(OC)c1)C(O)C2=O` (centres undefined), the cell count in assay [1] turned out to be 524. For the same molecule, the inhibition (as a rule, the relative decrease from the control value, in per cent) in assay [1] was 2.6% (inactive); in assay [3] it was -60% (inactive); in assay [7], 10.3% (inactive); in assay [8], 3.76% (inactive). The inhibition of aggregation in assay [2] was -8.9% (inactive). For the same molecule, the results for the nuclei count in assay [2] and in assay [3] were 104% and 115%, respectively. In addition, the fluorescence slope in assay [4] is -0.5 (inactive). In addition, the NADPH fluorescence slope in assay [5] is -2.5e-05 (inactive). The slope in assay [6] was 0.00643 (inactive).
Take `C/C=C(\CS(=O)(=O)c1ccccc1)S(=O)(=O)c1ccccc1`: in assay [1], the cell count was 167. The inhibition is 2.2% (inactive) in assay [1], -49.3% (inactive) in assay [3], 19.1% (inactive) in assay [7] and 21.9% (inactive) in assay [8]. For the same molecule, in assay [2], the inhibition of aggregation is 9.7% (inactive). In addition, the nuclei count in assay [2] was 101%; in assay [3] it was 73%. The fluorescence slope in assay [4] was -0.508 (inactive). The NADPH fluorescence slope in assay [5] was -1.7e-05 (inactive). Besides, the slope in assay [6] was 0.00524 (inactive).
For the molecule `COc1ccc(NC(=O)CSc2nnc(-c3ccccc3C)n2C)cc1`, the cell count in assay [1] stood at 661. Moreover, the inhibition in assay [1] is 1.6% (inactive); in assay [3] it was 81.4% (active); in assay [7], 5.44% (inactive); in assay [8] it was 28.1% (inactive). Also, the inhibition of aggregation in assay [2] was 3.2% (inactive). Further, the nuclei count in assay [2] turned out to be 121%; in assay [3], 111%. In addition, in assay [4], the fluorescence slope is -0.422 (inactive). Besides, in assay [5], the NADPH fluorescence slope was -3.9e-05 (inactive). For the same molecule, the slope in assay [6] was 0.0036 (inactive).
As to `O=C(Cn1cc2c(n1)CCCC2)NCCc1ccccc1`, the cell count in assay [1] was 792. Besides, the inhibition in assay [1] was -3.7% (inactive); in assay [3], -47.8% (inactive); in assay [7] it was 5.6% (inactive); in assay [8] it was 31.9% (inactive). The inhibition of aggregation in assay [2] is 0.9% (inactive). Besides, the nuclei count in assay [2] stood at 106%; in assay [3], 118%. For the same molecule, in assay [4], the fluorescence slope is -0.428 (inactive). For the same molecule, in assay [5], the NADPH fluorescence slope is -2.6e-05 (inactive). In addition, the slope in assay [6] was 0.00628 (inactive).
In the case of `CCCCOCCCNC(=O)c1cccs1`, the cell count in assay [1] was 471. Besides, the inhibition in assay [1] was 4.5% (inactive); in assay [3], -392% (inactive); in assay [7] it was 5.11% (inactive); in assay [8] it was 25.1% (inactive). Further, the inhibition of aggregation in assay [2] was -4.3% (inactive). In addition, the values for the nuclei count in assay [2] and in assay [3] were 103% and 139%, respectively. Also, the fluorescence slope in assay [4] is -0.443 (inactive). Further, the NADPH fluorescence slope in assay [5] is -2.3e-05 (inactive). Moreover, in assay [6], the slope was 0.00349 (inactive).
For `COC(=O)CC1SCCNC1=O` (centres undefined), the cell count in assay [1] was 308. For the same molecule, the inhibition in assay [1] was 0.8% (inactive); in assay [3], 38.9% (inactive); in assay [7], 0.969% (inactive); in assay [8], -5.15% (inactive). In addition, the inhibition of aggregation in assay [2] was -7.1% (inactive). Moreover, the nuclei count was found to be 97.9% in assay [2] and 98.8% in assay [3]. Also, the fluorescence slope in assay [4] is -0.552 (inactive). The NADPH fluorescence slope in assay [5] is 2e-05 (inactive). The slope in assay [6] is 0.00463 (inactive).
For `CCN(CC)C(=O)CSc1nnc(-c2cc(OC)cc(OC)c2)o1`, the cell count in assay [1] stood at 733. In addition, the inhibition in assay [1] was 0.6% (inactive); in assay [3], 19.1% (inactive); in assay [7], 8.18% (inactive); in assay [8], 2.13% (inactive). Besides, the inhibition of aggregation in assay [2] is 10.3% (inactive). Besides, the nuclei count in assay [2] worked out at 100%; in assay [3], 109%. Also, the fluorescence slope in assay [4] was -0.413 (inactive). Besides, the NADPH fluorescence slope in assay [5] was -4.5e-05 (inactive). For the same molecule, in assay [6], the slope was 0.00522 (inactive).
In the case of `CCC(C)(C)NC(=O)CN(Cc1ccc2c(c1)OCO2)C(=O)CCC(=O)Nc1ccccn1`, the cell count in assay [1] is 517. In addition, the inhibition is -20.9% (inactive) in assay [1], -59.2% (inactive) in assay [3], 12.5% (inactive) in assay [7] and 21.6% (inactive) in assay [8]. Besides, in assay [2], the inhibition of aggregation is -0.5% (inactive). The nuclei count came to 92.4% in assay [2] and 114% in assay [3]. For the same molecule, the fluorescence slope in assay [4] was -0.403 (inactive). Further, the NADPH fluorescence slope in assay [5] is -6.3e-05 (inactive). The slope in assay [6] is 0.00669 (inactive).
For `C=CCn1c(C)cc(C(=O)CSc2nc3ccccc3o2)c1C`, the cell count in assay [1] was 615. Further, the inhibition in assay [1] was -8.9% (inactive); in assay [3], -58.1% (inactive); in assay [7], -26.5% (inactive); in assay [8], -136% (inactive). Also, in assay [2], the inhibition of aggregation was -16.3% (inactive). For the same molecule, the values for the nuclei count in assay [2] and in assay [3] were 105% and 104%, respectively. In addition, the fluorescence slope in assay [4] is -0.595 (inactive). Further, the NADPH fluorescence slope in assay [5] was -5.9e-05 (inactive). In addition, in assay [6], the slope is 0.00586 (inactive).
As to `CCOC(=O)N1CCN(C(=O)CSc2cc(C)nc3c(-c4ccccc4OC)c(C)nn23)CC1`, the cell count in assay [1] is 543. Also, the inhibition in assay [1] is -9.8% (inactive); in assay [3] it was 14.7% (inactive); in assay [7], -11.1% (inactive); in assay [8], -5.36% (inactive). Moreover, the inhibition of aggregation in assay [2] is -34.4% (inactive). Also, the nuclei count was 122% in assay [2] and 110% in assay [3]. The fluorescence slope in assay [4] is -0.54 (inactive). In addition, the NADPH fluorescence slope in assay [5] was 1.2e-05 (inactive). In addition, in assay [6], the slope is 0.00377 (inactive).
Turning to `CS(=O)(=O)N(CC(=O)NCc1ccncc1)Cc1ccc(Cl)cc1`, the cell count in assay [1] was 614. Besides, the inhibition in assay [1] was 8.7% (inactive); in assay [3], -83.3% (inactive); in assay [7] it was 17.3% (inactive); in assay [8] it was 18% (inactive). Besides, the inhibition of aggregation in assay [2] is -13.4% (inactive). Moreover, the figures for the nuclei count in assay [2] and in assay [3] were 107% and 121%, respectively. Also, the fluorescence slope in assay [4] is -0.471 (inactive). Moreover, the NADPH fluorescence slope in assay [5] was -1.2e-06 (inactive). Besides, in assay [6], the slope is 0.00437 (inactive).
On to `CCOC(=O)N1CCN(C(=O)COc2ccc(S(=O)(=O)NC(C)C)cc2)CC1`, for which the cell count in assay [1] worked out at 623. The inhibition in assay [1] was 6.2% (inactive); in assay [3], 11.5% (inactive); in assay [7], 10.8% (inactive); in assay [8], 24.1% (inactive). In addition, in assay [2], the inhibition of aggregation was -5.3% (inactive). Moreover, the nuclei count in assay [2] was found to be 110%; in assay [3], 115%. In addition, in assay [4], the fluorescence slope is -0.548 (inactive). Also, the NADPH fluorescence slope in assay [5] is -3.6e-05 (inactive). Also, the slope in assay [6] was 0.00507 (inactive).
As to `CCOC(=O)C(CC)n1nc(C)n2c(cc3sccc32)c1=O` (centres undefined), in assay [1], the cell count was determined as 526. For the same molecule, the inhibition was 7.7% (inactive) in assay [1], -25.8% (inactive) in assay [3], 10.8% (inactive) in assay [7] and 19.7% (inactive) in assay [8]. For the same molecule, the inhibition of aggregation in assay [2] is 14.3% (inactive). Also, the nuclei count in assay [2] stood at 110%; in assay [3], 122%. Besides, in assay [4], the fluorescence slope is -0.567 (inactive). Further, in assay [5], the NADPH fluorescence slope is -3.4e-05 (inactive). Also, the slope in assay [6] is 0.0065 (inactive).
Consider `CCC(=O)N1CCN=C1SCc1ccc(Cl)cc1`, for which the cell count in assay [1] is 233. In addition, the inhibition in assay [1] is -4.9% (inactive); in assay [3] it was 7.9% (inactive); in assay [7] it was 21.3% (inactive); in assay [8], 43.1% (inactive). In addition, the inhibition of aggregation in assay [2] was -22.3% (inactive). Further, the nuclei count in assay [2] was determined as 111%; in assay [3] it was 106%. For the same molecule, the fluorescence slope in assay [4] was -0.559 (inactive). For the same molecule, in assay [5], the NADPH fluorescence slope is 5.6e-05 (inactive). For the same molecule, the slope in assay [6] is 0.00598 (inactive).

Values taken from PubChem BioAssay.
